Each target was assayed with C#CCNC(=O)CCSSCCC(=O)NCCc1ccc(C=O)c(C=O)c1 (assay: lysine labeling ratio R10:1 (500 µM / 50 µM probe), SILAC-ABPP in living cells; higher = lower intrinsic lysine reactivity toward the probe, active = 2 or less). Settings: HeLa; probe concentrations 500 vs 50 µM.
Experimental: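 Living HeLa cells (SILAC light/heavy) in PBS at room temperature were labeled with 50 µM versus 500 µM of the lysine-reactive, reductant-cleavable probe OPA-S-S-alkyne (SILAC labeling time not stated). Probe-modified peptides were CuAAC-biotinylated, captured on neutravidin and eluted with DTT/IAA, then quantified by LC-MS/MS. R = median peptide ratio per lysine (500/50 µM), combined over 3 forward and 3 reverse SILAC replicates. Ratios are capped at 20; R < 2 = hyper-reactive.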

Chain of UniProt Q00839 (Q00839 whole entry): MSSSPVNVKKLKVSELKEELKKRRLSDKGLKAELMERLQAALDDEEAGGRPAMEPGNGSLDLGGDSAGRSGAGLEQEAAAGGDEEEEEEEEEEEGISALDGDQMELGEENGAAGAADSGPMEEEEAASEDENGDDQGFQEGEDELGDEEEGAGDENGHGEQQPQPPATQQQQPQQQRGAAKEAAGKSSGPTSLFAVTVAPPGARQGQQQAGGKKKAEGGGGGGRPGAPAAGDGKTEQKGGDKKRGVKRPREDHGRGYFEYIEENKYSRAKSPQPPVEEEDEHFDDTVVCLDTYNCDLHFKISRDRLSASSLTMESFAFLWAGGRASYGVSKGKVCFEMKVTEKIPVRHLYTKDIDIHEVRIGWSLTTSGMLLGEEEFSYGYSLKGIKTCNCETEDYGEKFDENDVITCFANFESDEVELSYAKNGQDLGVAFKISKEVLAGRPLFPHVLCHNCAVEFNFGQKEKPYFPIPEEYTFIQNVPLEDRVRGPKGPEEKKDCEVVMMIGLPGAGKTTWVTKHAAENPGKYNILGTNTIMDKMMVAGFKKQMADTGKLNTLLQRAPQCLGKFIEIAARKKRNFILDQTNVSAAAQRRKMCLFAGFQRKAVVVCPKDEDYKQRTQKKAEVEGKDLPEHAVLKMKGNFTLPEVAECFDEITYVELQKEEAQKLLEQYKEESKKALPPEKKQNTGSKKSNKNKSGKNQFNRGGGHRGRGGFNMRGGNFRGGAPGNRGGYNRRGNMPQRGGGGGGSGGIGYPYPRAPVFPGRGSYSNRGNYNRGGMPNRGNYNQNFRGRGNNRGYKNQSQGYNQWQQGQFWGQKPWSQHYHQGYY
Chain of UniProt P12956 (P12956 whole entry): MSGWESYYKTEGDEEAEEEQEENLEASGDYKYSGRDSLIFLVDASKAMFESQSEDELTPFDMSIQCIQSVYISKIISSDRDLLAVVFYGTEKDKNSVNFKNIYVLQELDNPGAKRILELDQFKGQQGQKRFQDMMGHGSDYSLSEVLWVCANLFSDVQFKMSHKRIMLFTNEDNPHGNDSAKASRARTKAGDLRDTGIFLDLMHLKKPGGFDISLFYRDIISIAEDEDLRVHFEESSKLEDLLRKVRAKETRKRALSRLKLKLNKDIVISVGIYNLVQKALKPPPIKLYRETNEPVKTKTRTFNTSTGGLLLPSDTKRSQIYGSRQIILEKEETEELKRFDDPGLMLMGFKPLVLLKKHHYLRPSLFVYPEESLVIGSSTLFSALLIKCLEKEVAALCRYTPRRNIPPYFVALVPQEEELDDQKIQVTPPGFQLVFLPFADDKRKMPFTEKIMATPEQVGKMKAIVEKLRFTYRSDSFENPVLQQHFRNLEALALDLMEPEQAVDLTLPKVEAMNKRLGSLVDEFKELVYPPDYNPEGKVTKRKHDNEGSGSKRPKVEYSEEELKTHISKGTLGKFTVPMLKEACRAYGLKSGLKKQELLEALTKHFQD
Chain of UniProt P27105 (P27105 whole entry): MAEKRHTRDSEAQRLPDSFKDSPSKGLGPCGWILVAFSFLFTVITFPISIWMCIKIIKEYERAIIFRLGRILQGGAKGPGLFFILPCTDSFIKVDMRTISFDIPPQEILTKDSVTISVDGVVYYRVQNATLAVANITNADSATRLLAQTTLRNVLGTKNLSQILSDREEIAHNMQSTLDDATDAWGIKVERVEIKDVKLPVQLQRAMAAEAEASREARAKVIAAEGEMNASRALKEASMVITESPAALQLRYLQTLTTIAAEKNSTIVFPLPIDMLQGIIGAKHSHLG
Chain of UniProt P18206 (P18206 whole entry): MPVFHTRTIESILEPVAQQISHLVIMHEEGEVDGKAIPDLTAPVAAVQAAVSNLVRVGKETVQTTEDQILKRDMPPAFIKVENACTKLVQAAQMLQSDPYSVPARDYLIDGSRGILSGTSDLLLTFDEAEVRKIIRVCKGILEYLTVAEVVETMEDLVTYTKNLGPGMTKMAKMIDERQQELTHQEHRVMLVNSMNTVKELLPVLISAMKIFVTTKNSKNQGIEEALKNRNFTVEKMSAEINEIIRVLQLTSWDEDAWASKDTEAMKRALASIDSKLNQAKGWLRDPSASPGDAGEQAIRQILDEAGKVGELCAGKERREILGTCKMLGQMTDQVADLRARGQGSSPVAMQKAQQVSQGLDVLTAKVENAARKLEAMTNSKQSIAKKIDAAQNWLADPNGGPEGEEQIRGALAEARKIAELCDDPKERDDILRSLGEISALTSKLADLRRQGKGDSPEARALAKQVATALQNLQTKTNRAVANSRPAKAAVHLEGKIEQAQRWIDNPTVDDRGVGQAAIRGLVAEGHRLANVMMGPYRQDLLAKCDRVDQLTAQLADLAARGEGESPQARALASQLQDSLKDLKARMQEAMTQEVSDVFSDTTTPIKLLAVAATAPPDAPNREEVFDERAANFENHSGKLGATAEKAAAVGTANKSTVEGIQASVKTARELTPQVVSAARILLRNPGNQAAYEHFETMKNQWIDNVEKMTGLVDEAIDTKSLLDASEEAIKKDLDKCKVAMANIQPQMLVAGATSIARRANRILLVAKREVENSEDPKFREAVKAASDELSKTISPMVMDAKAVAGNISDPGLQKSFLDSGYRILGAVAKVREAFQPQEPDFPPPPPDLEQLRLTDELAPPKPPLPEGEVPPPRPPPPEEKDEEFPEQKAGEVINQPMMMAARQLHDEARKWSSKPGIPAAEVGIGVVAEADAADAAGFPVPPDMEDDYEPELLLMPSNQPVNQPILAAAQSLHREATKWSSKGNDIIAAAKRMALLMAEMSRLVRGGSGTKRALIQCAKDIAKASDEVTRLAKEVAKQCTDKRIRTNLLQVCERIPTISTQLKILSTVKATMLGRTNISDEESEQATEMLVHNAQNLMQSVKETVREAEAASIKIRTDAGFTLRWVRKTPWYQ
Chain of UniProt Q13308 (Q13308 whole entry): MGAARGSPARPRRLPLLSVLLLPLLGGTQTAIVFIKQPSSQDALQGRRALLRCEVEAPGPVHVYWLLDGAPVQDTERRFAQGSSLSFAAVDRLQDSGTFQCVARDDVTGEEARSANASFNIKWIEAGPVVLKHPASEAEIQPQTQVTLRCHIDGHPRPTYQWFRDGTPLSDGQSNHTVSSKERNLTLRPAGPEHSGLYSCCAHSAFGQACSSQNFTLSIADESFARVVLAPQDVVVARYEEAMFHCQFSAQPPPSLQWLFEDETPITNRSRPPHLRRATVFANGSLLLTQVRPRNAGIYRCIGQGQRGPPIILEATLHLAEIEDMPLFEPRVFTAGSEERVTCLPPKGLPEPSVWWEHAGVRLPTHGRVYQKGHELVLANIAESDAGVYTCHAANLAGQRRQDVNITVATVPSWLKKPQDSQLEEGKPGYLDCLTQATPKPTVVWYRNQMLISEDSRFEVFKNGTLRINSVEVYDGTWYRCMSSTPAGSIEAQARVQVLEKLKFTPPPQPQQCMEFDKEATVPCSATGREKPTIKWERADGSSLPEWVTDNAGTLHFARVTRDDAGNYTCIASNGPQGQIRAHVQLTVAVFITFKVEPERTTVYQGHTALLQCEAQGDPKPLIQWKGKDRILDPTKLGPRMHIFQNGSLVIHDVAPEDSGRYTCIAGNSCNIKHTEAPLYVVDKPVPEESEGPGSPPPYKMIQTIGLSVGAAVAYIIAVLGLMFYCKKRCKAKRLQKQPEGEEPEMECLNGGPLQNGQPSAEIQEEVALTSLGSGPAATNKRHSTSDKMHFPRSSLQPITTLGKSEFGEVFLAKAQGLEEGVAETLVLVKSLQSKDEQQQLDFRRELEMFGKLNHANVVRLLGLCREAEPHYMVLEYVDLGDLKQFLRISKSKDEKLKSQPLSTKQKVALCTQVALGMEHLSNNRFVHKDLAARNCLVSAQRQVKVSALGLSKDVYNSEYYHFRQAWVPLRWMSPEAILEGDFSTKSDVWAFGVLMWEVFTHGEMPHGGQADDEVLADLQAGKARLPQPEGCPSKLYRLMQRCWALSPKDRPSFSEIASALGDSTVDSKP
Chain of UniProt P17844 (P17844 whole entry): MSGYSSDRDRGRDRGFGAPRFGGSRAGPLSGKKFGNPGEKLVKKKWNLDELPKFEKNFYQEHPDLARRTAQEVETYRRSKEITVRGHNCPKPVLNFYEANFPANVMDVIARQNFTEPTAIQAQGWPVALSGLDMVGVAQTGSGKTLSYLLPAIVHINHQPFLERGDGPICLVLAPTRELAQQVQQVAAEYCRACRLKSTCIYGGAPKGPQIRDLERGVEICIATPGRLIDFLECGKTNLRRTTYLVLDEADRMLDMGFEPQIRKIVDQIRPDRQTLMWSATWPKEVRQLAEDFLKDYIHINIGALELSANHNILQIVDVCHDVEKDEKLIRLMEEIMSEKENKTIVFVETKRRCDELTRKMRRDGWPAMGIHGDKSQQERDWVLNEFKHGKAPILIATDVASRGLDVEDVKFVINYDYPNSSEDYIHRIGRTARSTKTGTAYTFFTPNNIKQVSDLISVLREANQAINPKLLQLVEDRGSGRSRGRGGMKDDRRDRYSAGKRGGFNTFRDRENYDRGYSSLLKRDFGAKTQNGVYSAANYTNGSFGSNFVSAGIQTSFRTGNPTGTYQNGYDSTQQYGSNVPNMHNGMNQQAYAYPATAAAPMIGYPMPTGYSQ
Chain of UniProt P51572 (P51572 whole entry): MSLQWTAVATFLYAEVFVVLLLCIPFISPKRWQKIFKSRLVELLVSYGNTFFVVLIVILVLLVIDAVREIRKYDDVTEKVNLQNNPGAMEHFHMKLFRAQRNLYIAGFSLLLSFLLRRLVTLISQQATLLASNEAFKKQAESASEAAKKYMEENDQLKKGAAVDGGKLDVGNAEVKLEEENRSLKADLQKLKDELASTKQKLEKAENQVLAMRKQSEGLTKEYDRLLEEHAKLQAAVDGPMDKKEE
Chain of UniProt P32970 (P32970 whole entry): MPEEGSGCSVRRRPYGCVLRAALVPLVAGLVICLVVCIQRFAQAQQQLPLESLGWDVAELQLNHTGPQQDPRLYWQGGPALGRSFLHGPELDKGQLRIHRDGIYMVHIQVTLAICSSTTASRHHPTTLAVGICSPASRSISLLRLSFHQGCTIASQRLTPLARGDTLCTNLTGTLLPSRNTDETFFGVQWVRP

| Target | lysine labeling ratio R10:1 |
| --- | --- |
| HNRNPU (lysine site: K697) (UniProt Q00839) | 0.915 (active) |
| GAS1 (lysine site: K140) (UniProt P54826) | 3.54 (inactive) |
| SDF4 (lysine site: K121) (UniProt Q9BRK5) | 1.36 (active) |
| FRAS1 (lysine site: K3278) (UniProt Q86XX4) | 2.1 (inactive) |
| RPL3 (lysine site: K356) (UniProt P39023) | 2.08 (inactive) |
| UniProt P60842 (lysine site: K54) | 1.77 (active) |
| PTK7 (lysine site: K636) (UniProt Q13308) | 11 (inactive) |
| KIRREL (lysine site: K67) (UniProt Q96J84) | 0.92 (active) |
| UniProt Q9NYQ7 (lysine site: K548) | 1.02 (active) |
| SEMA3C (lysine site: K547) (UniProt Q99985) | 2.69 (inactive) |
| XRCC6 (lysine site: K516) (UniProt P12956) | 0.712 (active) |
| SPTAN1 (lysine site: K1759) (UniProt Q13813) | 4.65 (inactive) |
| VCL (lysine site: K316) (UniProt P18206) | 1.77 (active) |
| L1CAM (lysine site: K515) (UniProt P32004) | 1.77 (active) |
| DDX5 (lysine site: K264) (UniProt P17844) | 7.01 (inactive) |
| VAPA (lysine site: K205) (UniProt Q9P0L0) | 7.76 (inactive) |
| CKAP4 (lysine site: K388) (UniProt Q07065) | 2.6 (inactive) |
| XRCC6 (lysine site: K297) (UniProt P12956) | 1.09 (active) |
| PTPRJ (lysine site: K281) (UniProt Q12913) | 0.907 (active) |
| SLC44A2 (lysine site: K210) (UniProt Q8IWA5) | 2.8 (inactive) |

| Target | lysine labeling ratio R10:1 |
| --- | --- |
| EDIL3 (lysine site: K263) (UniProt O43854) | 2.69 (inactive) |
| UniProt O60462 (lysine site: K755) | 2.55 (inactive) |
| SLC3A2 (lysine site: K299) (UniProt P08195) | 6.33 (inactive) |
| FAT4 (lysine site: K2512) (UniProt Q6V0I7) | 2.31 (inactive) |
| LMO7 (lysine site: K1496) (UniProt Q8WWI1) | 2.11 (inactive) |
| CD70 (lysine site: K93) (UniProt P32970) | 3.66 (inactive) |
| UniProt O95084 (lysine site: K185) | 2.74 (inactive) |
| HNRNPU (lysine site: K352) (UniProt Q00839) | 2.95 (inactive) |
| CSRP1 (lysine site: K178) (UniProt P21291) | 0.76 (active) |
| EGFR (lysine site: K293) (UniProt P00533) | 3.59 (inactive) |
| UniProt Q9UKX5 (lysine site: K223) | 2.86 (inactive) |
| GALNT7 (lysine site: K648) (UniProt Q86SF2) | 1.92 (active) |
| IGF1R (lysine site: K474) (UniProt P08069) | 3.24 (inactive) |
| RPL5 (lysine site: K27) (UniProt P46777) | 1.97 (active) |
| BCAP31 (lysine site: K176) (UniProt P51572) | 0.745 (active) |
| PPT1 (lysine site: K191) (UniProt P50897) | 1.31 (active) |
| STOM (lysine site: K198) (UniProt P27105) | 5.83 (inactive) |
| TGFBR3 (lysine site: K685) (UniProt Q03167) | 1.81 (active) |
| PDIA4 (lysine site: K637) (UniProt P13667) | 2.44 (inactive) |
| UniProt P62249 (lysine site: K131) | 2.97 (inactive) |

Reference: the supplement of paper PMC11001985
